# Test results: PubChem BioAssay
# Calls of active or inactive are those of the source.
# Tests used:
# [1] = test system: Plasmodium falciparum Sir2 (PF13_0152, Sir2A); experiment: pfSir2 binders on small-molecule microarrays, primary screen, biochemical, small-molecule microarray, 635 nm fluorescence (AID 1098); conditions: small-molecule microarray binding, fluorescence 635 nm; higher = more signal;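 note: score merges spot fluorescence intensity with its signal-to-noise ratio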
# [2] = small-molecule microarray binders of probe aDKK1, primary screen, biochemical, biotinylated probe, 635/667 nm fluorescence (AID 1099); conditions: higher = more signal;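 note: score merges 667nm spot fluorescence with signal to noise across triplicate slides; reference of the scale not given here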
# [3] = small-molecule microarray binders of probe aCHRDL2, primary screen, biochemical, biotinylated probe, 635/667 nm fluorescence (AID 1100); conditions: higher = more signal
# [4] = splicing luciferase reporter signal modulators, primary screen, spliceosome inhibition project, cell-based, HEK293, splice +/- reporter (AID 1101); conditions: luminescence, 24 h, higher = more signal, called active from +8 up or from −8 down;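 note: HEK293 cells carrying a splicing-competent luciferase reporter gene; test concentration not given here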
# [5] = target: Fibroblast growth factor 10 (Homo sapiens) (UniProt O15520); experiment: FGF10 binders on small-molecule microarrays, primary screen, biochemical, small-molecule microarray, 635 nm fluorescence (AID 1102); conditions: FGF10 binding, fluorescence 635 nm, higher = more signal
# [6] = test system: glycogen synthase kinase-3 (GSK3A per assay name; protocol says GSK3B); experiment: GSK3 binders on small-molecule microarrays, primary screen, biochemical, small-molecule microarray, 635 nm fluorescence, GSK3A (AID 1103); conditions: small-molecule microarray binding, fluorescence 635 nm; higher = more signal; note: the record names both GSK3A and GSK3B
# [7] = target: Epidermal growth factor receptor (Homo sapiens) (UniProt P00533); experiment: EGFR binders on small-molecule microarrays, primary screen, biochemical, small-molecule microarray, 635 nm fluorescence (AID 1104); conditions: EGFR binding, higher = more signal;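 note: score merges 667 nm emission intensity with spot signal to noise over triplicate slides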
# [8] = target: Follistatin-related protein 3 (Homo sapiens) (UniProt O95633); experiment: FSTL3 binders on small-molecule microarrays, primary screen, biochemical, small-molecule microarray, 635 nm fluorescence (AID 1105); conditions: FSTL3 binding, higher = more signal;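 note: score merges emission near 667 nm and signal to noise per printed spot across three slides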
# [9] = target: Dickkopf-related protein 1 (Homo sapiens) (UniProt O94907); experiment: DKK1 binders on small-molecule microarrays, primary screen, biochemical, small-molecule microarray, 635 nm fluorescence scan (AID 1106); conditions: DKK1 binding, higher = more signal;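 note: score merges emission near 667 nm with signal to noise over three replicate slides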
# [10] = test system: Inhibin beta A chain (activin A); experiment: INHBA (activin A) binders on microarrays, primary screen, biochemical, small-molecule microarray, 635 nm fluorescence scan (AID 1107); conditions: small-molecule microarray binding, higher = more signal;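 note: mouse activin A protein probed at 4.33 µg/mL on printed slides; score merges bound-protein fluorescence near 667 nm with spot signal-to-noise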
# Sequence of Follistatin-related protein 3 (Homo sapiens) (O95633 whole entry, looked up): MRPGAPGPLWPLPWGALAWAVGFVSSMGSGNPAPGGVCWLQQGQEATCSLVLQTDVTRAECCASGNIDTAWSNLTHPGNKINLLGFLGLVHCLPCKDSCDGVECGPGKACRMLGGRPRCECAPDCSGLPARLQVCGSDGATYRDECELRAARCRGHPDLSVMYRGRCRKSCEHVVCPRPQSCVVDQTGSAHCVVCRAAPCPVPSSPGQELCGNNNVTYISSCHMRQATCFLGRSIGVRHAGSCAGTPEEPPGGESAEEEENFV
# Sequence of Dickkopf-related protein 1 (Homo sapiens) (O94907 whole entry, looked up): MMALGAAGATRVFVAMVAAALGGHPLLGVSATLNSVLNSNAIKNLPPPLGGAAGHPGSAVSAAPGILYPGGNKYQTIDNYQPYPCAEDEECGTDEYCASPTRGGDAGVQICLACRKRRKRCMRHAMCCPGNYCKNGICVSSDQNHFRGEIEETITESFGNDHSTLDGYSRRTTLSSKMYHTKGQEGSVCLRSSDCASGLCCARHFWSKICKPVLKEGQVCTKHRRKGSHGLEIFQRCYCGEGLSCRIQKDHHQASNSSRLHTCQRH
# Sequence of Epidermal growth factor receptor (Homo sapiens) (P00533 whole entry, looked up): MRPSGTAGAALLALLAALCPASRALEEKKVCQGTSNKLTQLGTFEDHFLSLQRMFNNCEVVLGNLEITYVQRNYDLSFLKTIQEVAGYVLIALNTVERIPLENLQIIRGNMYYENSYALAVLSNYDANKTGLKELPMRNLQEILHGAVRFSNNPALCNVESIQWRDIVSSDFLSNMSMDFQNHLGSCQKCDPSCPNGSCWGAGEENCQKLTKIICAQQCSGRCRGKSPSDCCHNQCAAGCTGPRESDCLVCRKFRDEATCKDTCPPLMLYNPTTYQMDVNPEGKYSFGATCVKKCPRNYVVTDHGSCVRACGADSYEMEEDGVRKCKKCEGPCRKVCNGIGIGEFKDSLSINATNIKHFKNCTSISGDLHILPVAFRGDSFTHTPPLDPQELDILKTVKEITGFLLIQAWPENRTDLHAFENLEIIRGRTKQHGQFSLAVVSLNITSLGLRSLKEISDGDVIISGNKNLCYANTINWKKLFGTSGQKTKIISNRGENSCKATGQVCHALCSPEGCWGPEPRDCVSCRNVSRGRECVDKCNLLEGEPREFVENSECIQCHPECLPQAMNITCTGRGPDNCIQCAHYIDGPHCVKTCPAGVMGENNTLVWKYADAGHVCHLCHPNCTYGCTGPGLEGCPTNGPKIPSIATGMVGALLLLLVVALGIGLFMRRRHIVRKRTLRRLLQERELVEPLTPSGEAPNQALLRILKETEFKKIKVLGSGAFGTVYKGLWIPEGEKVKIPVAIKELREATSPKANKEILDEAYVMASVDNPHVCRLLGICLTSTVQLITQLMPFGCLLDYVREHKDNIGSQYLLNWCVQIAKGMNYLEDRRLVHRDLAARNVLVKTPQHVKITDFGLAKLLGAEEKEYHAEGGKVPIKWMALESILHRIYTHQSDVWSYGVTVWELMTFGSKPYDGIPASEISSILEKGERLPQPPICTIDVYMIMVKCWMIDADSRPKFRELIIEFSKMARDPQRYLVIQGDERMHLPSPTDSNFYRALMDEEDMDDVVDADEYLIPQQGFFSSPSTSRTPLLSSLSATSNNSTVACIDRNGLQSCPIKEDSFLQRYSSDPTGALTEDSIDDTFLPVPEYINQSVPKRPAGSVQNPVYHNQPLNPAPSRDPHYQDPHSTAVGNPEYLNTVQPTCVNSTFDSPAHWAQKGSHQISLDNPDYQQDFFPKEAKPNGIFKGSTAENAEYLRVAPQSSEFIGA
# Sequence of Fibroblast growth factor 10 (Homo sapiens) (O15520 whole entry, looked up): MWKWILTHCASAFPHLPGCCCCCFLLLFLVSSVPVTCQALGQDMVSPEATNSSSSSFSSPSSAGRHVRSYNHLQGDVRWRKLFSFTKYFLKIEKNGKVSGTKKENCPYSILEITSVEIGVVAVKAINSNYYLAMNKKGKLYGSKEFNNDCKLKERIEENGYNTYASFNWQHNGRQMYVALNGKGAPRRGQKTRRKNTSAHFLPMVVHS
Compound,composite z-score [1],composite z-score [2],composite z-score [3],z-score [4],composite z-score [5],composite z-score [6],composite z-score [7],composite z-score [8],composite z-score [9],composite z-score [10]
CCOC(=O)C[C@H]1[C@H](OC(=O)c2ccccc2-c2ccccc2)[C@@H](NC(=O)CC(C)C)c2cc(OCCCO)ccc2N1C(=O)c1ccccc1,0.461,-0.28,-0.56,-0.739 (inactive),0.625,0.211,0.405,1.26,0.523,-0.105
Cc1ccc(S[C@]2(C(=O)NC(C)C)CC(=O)N(Cc3ccccc3)[C@@H]2c2ccc(CO)cc2)cc1,0.0089,0.108,0.915,-0.538 (inactive),-1.18,-1.34,-1.01,-0.363,-1.51,0.159
COc1ccc([Si](C)(C)[C@H]2[C@H](CC(=O)N(CCO)Cc3ccccc3)O[C@@]3(C(=O)N(c4ccccc4)c4ccccc43)[C@@H]2C)cc1,0.717,-0.202,-0.0698,-1.5 (inactive),0.889,0.289,0.686,1.09,0.415,0.841
COc1cc2c(cc1O)C(C)N(Cc1sc3ccccc3c1Cl)CC2 (stereo not given),-0.0748,0.247,0.868,-0.283 (inactive),-1.16,-0.306,-1.27,-0.348,-1.56,-0.0182
COCCOC(=O)N1C(=O)[C@@]2(c3cc(C#CCNC(N)=O)ccc31)[C@H](C(N)=O)[C@H]1C(=O)O[C@H](c3ccccc3)[C@H](c3ccccc3)N1[C@@H]2c1ccc(O)cc1,0.92,0.554,0.614,0.359 (inactive),0.149,-0.575,-0.278,-0.239,0.0656,0.676
CC(C)c1ccc(NN2C(C(O)C(C)c3ccccc3)C=CC3C(=O)N(c4ccccc4)C(=O)C32)cc1 (stereo not given),1.28,1.41,1.03,1.77 (inactive),1.09,1.28,0.308,0.838,0.18,-0.804
COC(=O)C(CC#Cc1ccc2c(c1)[C@]1(C(=O)N2)[C@H](C(=O)N2CCCCCCC2)[C@H]2C(=O)O[C@H](c3ccccc3)[C@H](c3ccccc3)N2[C@@H]1c1ccc(OCCO)cc1)C(=O)OC,2.26,2.85,1.58,0.741 (inactive),1.63,1.5,1.94,1.71,2.55,1.73
COCCOC(=O)N1C(=O)[C@@]2(c3ccccc31)[C@H](C(=O)Nc1nc3ccccc3s1)[C@H]1C(=O)O[C@H](c3ccccc3)[C@H](c3ccccc3)N1[C@@H]2c1ccccc1OCCO,1.53,0.114,0.653,-0.794 (inactive),0.906,0.783,0.209,0.678,0.0159,0.769
COc1ccc(C(=O)Nc2cccc(CN3C(=O)[C@]4(O[C@H](CC(=O)N(CCO)Cc5ccccc5)[C@@H]([Si](C)(C)c5ccc(OC)cc5)[C@@H]4C)c4ccccc43)c2)cc1,1.12,-0.275,0.123,0.288 (inactive),1.11,-0.117,0.666,0.702,0.649,0.794
O=C(O)C1=CC[C@H]2C(=O)N(c3ccccc3)C(=O)[C@@H]12,0.767,0.45,0.682,0.727 (inactive),0.855,1.04,0.325,1.11,0.0793,1.23
COc1cc(Cc2cc3c(c(-c4ccccc4)n2)[Si](C(C)C)(C(C)C)OC3)cc(OC)c1OC,-0.201,-0.113,0.105,-0.877 (inactive),0.607,-0.0611,0.1,0.0088,0.17,1.23
CC(C)[Si]1(C(C)C)OCc2cc(-c3ccc(-c4ccc(Cl)c(Cl)c4)o3)nc(-c3ccc(Oc4ccccc4)cc3)c21,-0.952,0.118,0.745,-1.25 (inactive),-1.78,-2.03,-1.46,-2.09,-2.01,0.434
CCOC(=O)C1=CC[C@@H](c2ccccc2)N(S(=O)(=O)c2ccc(C)cc2)[C@@H]1C#N,0.921,0.386,0.868,0.694 (inactive),0.562,-0.199,-0.181,0.364,-0.542,0.767
C=CC[C@]1(C(=O)NCC(O)CO)N=C(c2ccc(OCCCO)cc2)O[C@H]1c1ccccc1CN=[N+]=[N-] (stereo not given in full),-0.285,0.783,1.18,0.704 (inactive),0.722,0.7,-2.08,-1.17,-0.471,0.274
C=C(C(=O)CC[C@H](OC(=O)c1ccccc1-c1ccccc1C(=O)O)c1ccc(OCCO)cc1)C(C)C,1.26,0.157,0.0371,-0.47 (inactive),1.04,0.114,-0.242,0.0428,0.339,0.548
